PubChem BioAssay (NCI)
About 79,000 compounds went through this panel and 15% of them were active in at least one assay; those are over-represented in the sample as a whole. Calls of active or inactive are those of the source. Cut-off read from the data, not from the text of the source: active = growth inhibition above about 70%; inactive = the rest.

Assay: NCI Yeast Anticancer Drug Screen. Data for the CLN2oe strain (AID 163);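 note: 0% = growth of vehicle-only control cultures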
Conditions: S. cerevisiae CLN2oe strain, at 3.7 µM, hits give high values
Procedure, shortened: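 Yeast cells carrying a defined cell-cycle control alteration were exposed to test compounds. Growth inhibition was scored against vehicle-treated control cultures.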

Row | Compound | growth inhibition
1 | CCC/C(Cl)=N\OC(=O)Nc1cccc(C(F)(F)F)c1 | 5% (inactive)
2 | [O-][n+]1c2ccc(O)cc2nc2ccc(Cl)cc21 | 9% (inactive)
3 | Clc1ccccc1C1OC1c1ccccc1Cl (centres undefined) | 7% (inactive)
4 | c1ccc2c(c1)c1ncccc1c1nccnc21 | -5% (inactive)
5 | CC(=O)Nc1ccc2c(c1)C(=Nc1ccc(C(=O)O)cc1)c1ccccc1-2 | -11% (inactive)
6 | COc1ccc(OC)c2cc3ccccc3cc12 | 14% (inactive)
7 | COc1cc(C2c3cc4c(cc3OC(NNc3ccccc3)C2C)OCO4)cc(OC)c1OC (centres undefined) | 40% (inactive)
8 | O=C1c2cc([N+](=O)[O-])ccc2-c2cccc(F)c21 | 0% (inactive)
9 | CCCCCCCCCCCC(=O)N(C)C | 19% (inactive)
10 | CCCCCCCCCCCC1=C(O)C(=O)C=C(O)C1=O | -17% (inactive)
11 | Cc1ccc(CSC(N)=Nc2ccccc2)cc1C | 10% (inactive)
12 | CCCCCCCCCCC1CCC(=O)O1 (centres undefined) | 1% (inactive)
13 | O=[N+]([O-])c1cc(CCl)ccc1CCl | 15% (inactive)
14 | Nc1ccc2c(c1)C(=O)c1cccc(N)c1C2=O | 3% (inactive)
15 | CCCCCCCCCCNC(=O)OCC | 0% (inactive)
16 | CC1=C(C)Cc2c(O)ccc(O)c2C1 | -8% (inactive)
17 | COc1ccc2c(c1)C(=O)c1ccccc1C2 | -1% (inactive)
18 | CCC(=O)OCCn1c2nc(=O)[nH]c(=O)c-2nc2cc(C)c(C)cc21 | -5% (inactive)
19 | O=C(OCCN1CCCCCC1)C(c1ccsc1)C1CCCCC1 (centres undefined) | 32% (inactive)
20 | Oc1c(Br)cc(Br)cc1C1CCCCC1 | 13% (inactive)

Row | Compound | growth inhibition
21 | CC1(C)[C@@H]2CC[C@]1(C)[C@H](OC(=O)CSC#N)C2 | -1% (inactive)
22 | S=C(N/N=C(/c1ccccc1)c1ccccn1)N1CCCCCC1 | 0% (inactive)
23 | Cc1ccc2[nH]c3c(C)c4cc[n+](C)cc4c(C)c3c2c1 | 37% (inactive)
24 | CNC(=O)OCc1c(COC(=O)NC)c(-c2ccc(-c3ccccc3)cc2)n(C)c1C | -2% (inactive)
25 | COc1ccccc1/C=C1\Sc2scc(-c3cccc([N+](=O)[O-])c3)[n+]2C1=O | 82% (active)
26 | O=[N+]([O-])c1ccc2c(c1)C(N1CCN(CCO)CC1)Cc1ccc(F)cc1S2 (centres undefined) | -5% (inactive)
27 | Cc1ccc(CCC2=CCCc3c2ccc2ccccc32)cc1 | -2% (inactive)
28 | O=[N+]([O-])c1cccc2nccc(NCCCO)c12 | 5% (inactive)
29 | Cc1ccc(-n2cc(-c3ccc(Cl)cc3)c(C#N)c2N)cc1 | -13% (inactive)
30 | Cc1ccc(S/N=C\c2ccccc2O)cc1 | 1% (inactive)
31 | O=C(O)C1OC1(c1cccc(Cl)c1)c1ccccc1Cl (centres undefined) | 16% (inactive)
32 | NC(=S)N/N=C\c1nccc2ccccc12 | -11% (inactive)
33 | Clc1cccc(C(Nc2nncs2)Nc2nncs2)c1Cl | -2% (inactive)
34 | O=C(OCC=C1CCCC1)c1cc([N+](=O)[O-])cc([N+](=O)[O-])c1 | 1% (inactive)
35 | O=C(Nc1ccccc1)C(=O)C(C(=O)c1ccccc1)C(c1ccccc1)c1ccccc1 (centres undefined) | 2% (inactive)
36 | N#CN1C2CCC1CC(=O)C2 | 7% (inactive)
37 | COc1ccccc1C(=O)OCC1CCCN2CCCCC12 (centres undefined) | -1% (inactive)
38 | CCNc1nnc(CSc2nc(-c3ccccc3)c(-c3ccccc3)[nH]2)s1 | -7% (inactive)
39 | O=C1c2ccccc2-c2n[nH]c3cccc1c23 | -21% (inactive)
